Tested on: HCI11 (cells of an ER-positive luminal breast cancer xenograft)
Test: cell viability (% of vehicle); higher = less cytotoxic
Conditions: 10 µM; 72 h
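Note: PDX cells carrying CMV promoter-driven luciferase, viability read as total photon flux per second by IVIS imaging following D-luciferin, vehicle control 0.1% DMSO.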

Row | Structure (SMILES) | cell viability
1 | O=C1NC(=O)[C@@H](c2c[nH]c3ccccc23)[C@H]1c1cn2c3c(cccc13)CCC2 [Tivantinib (ARQ 197)] | 111
2 | CCC1(O)CC2CN(CCc3c([nH]c4ccccc34)C(C(=O)OC)(c3cc4c(cc3OC)N(C)C3C(O)(C(=O)OC)C(OC(C)=O)C5(CC)C=CCN6CCC43C65)C2)C1 (configuration not stated) [vinblastine] | 96.2
3 | Nc1ccn(C2CCC(CO)O2)c(=O)n1 (configuration not stated) [Zalcitabine] | 93.5
4 | CCc1nc(N)nc(N)c1-c1ccc(Cl)cc1 [Pyrimethamine] | 121
5 | C=C[C@]1(C)C[C@@H](OC(=O)CSC2C[C@H]3CC[C@@H](C2)N3C)[C@]2(C)[C@H](C)CC[C@]3(CCC(=O)[C@H]32)[C@@H](C)[C@@H]1O (some centres not stated) [Retapamulin] | 93.3
6 | Nc1ccc(S(N)(=O)=O)cc1 [Sulfanilamide] | 83.1
7 | CN(C)CCC(c1ccc(Br)cc1)c1ccccn1.O=C(O)C=CC(=O)O (configuration not stated) [Brompheniramine hydrogen maleate] | 99.5
8 | O=C1CCC(N2C(=O)c3ccccc3C2=O)C(=O)N1 (configuration not stated) [Thalidomide] | 103
9 | Cc1cccc(-c2nn3c(c2-c2ccnc4ccc(C(N)=O)cc24)CCC3)n1 | 98.7
10 | O=C(CS(=O)Cc1ccco1)NCC=CCOc1cc(CN2CCCCC2)ccn1 (configuration not stated) [Lafutidine] | 108
11 | c1ccc(-c2ccc(C(c3ccccc3)n3ccnc3)cc2)cc1 (configuration not stated) [Bifonazole] | 95.3
12 | Nc1nccs1 [Aminothiazole] | 117

— the supplement of paper PMC6992640
